According to the supplement of paper PMC12645437, “Orthogonal IMiD-Degron Pairs Induce Selective Protein Degradation in Cells” (ACS Chemical Biology, 2025):
In all, about 8,300 sequences were measured (“log2 fold change of degron read counts, EGFP-low vs EGFP+ sorted cells (limma voom), compound-induced degradation”: median about -1.1, highest 2% from about 3.2 on). The sample as a whole holds a higher share of the highest values than the screen did.

T1: CRBN, Q96SW2
T1 chain: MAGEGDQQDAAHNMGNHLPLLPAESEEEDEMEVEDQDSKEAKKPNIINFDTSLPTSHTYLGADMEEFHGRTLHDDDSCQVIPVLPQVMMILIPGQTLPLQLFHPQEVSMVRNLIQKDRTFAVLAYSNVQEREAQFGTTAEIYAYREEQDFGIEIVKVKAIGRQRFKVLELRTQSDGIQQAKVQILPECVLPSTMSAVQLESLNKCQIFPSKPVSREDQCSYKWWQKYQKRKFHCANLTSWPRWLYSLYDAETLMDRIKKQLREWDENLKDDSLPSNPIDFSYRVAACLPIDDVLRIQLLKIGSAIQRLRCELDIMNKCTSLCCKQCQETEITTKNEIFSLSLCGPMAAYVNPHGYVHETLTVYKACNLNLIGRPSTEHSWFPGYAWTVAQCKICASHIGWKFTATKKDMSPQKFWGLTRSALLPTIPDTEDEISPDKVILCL


Target: T1, CRBN, Q96SW2
Assay: log2 fold change of degron read counts, EGFP-low vs EGFP+ sorted cells (limma voom), compound-induced degradation; higher = more compound-induced degradation of the degron-EGFP fusion; degrons are variants of IKZF1/3 zinc finger 2; compound dose not given here
Settings: Jurkat, 18 h
[1] = compound: compound 19 (5-tert-butyl-thalidomide)
[2] = compound: compound 22 (5-morpholino-thalidomide)
[3] = compound: compound 33 (diphenyl IMiD analogue)
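Also: pooled lentiviral library of zinc finger degron-EGFP fusions in mCherry-positive Jurkat cells, FACS-sorted after compound exposure, with degron abundance counted by next-generation sequencing.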

Sequence | log2 fold change of degron read counts [1] | log2 fold change of degron read counts [2] | log2 fold change of degron read counts [3] | log2 fold change of degron read counts (compound: thalidomide)
FKCPICGHRFTQKGNLLRHIKL [46F_47K_49P_50I_52G_53H_54R_55F_67L_, Q9UKT9] | -2.63 | -2.88 | -3.36 | -2.52
FQCDICGAFFTQKGNLLRHIKL [46F_47Q_49D_50I_52G_53A_54F_55F_67L_, Q9UKT9] | -2.31 | -1.64 | 0.643 | 0.872
FECNQCGRDFTQKGNLLRHIKL [46F_47E_49N_50Q_52G_53R_54D_55F_67L_, Q9UKT9] | -3.19 | -3.55 | -3.13 | -3.35
LYCPICGFCCTQKGNLLRHIKL [46L_47Y_49P_50I_52G_53F_54C_55C_67L_, Q9UKT9] | 3.56 | 3.56 | 2.91 | 1.99
LVCPICGFCCTQKGNLLRHIKL [46L_47V_49P_50I_52G_53F_54C_55C_67L_, Q9UKT9] | 1.02 | 2.52 | 2.24 | 2.97
LLCPICGFCCTQKGNLLRHIKL [46L_47L_49P_50I_52G_53F_54C_55C_67L_, Q9UKT9] | 0.766 | 0.49 | 1.44 | 1.92
LFCPICGFCCTQKGNLLRHIKL [46L_47F_49P_50I_52G_53F_54C_55C_67L_, Q9UKT9] | 3.44 | 3.46 | 2.76 | 2.26
LDCPICGFCCTQKGNLLRHIKL [46L_47D_49P_50I_52G_53F_54C_55C_67L_, Q9UKT9] | 0.0932 | -0.387 | 0.637 | 1.33
LCCPICGFCCTQKGNLLRHIKL [46L_47C_49P_50I_52G_53F_54C_55C_67L_, Q9UKT9] | 1.74 | 2.1 | 2.79 | 2.63
LNCPICGFCCTQKGNLLRHIKL [46L_47N_49P_50I_52G_53F_54C_55C_67L_, Q9UKT9] | 1.6 | 0.635 | 0.926 | 1.15
LHCPICGFCCTQKGNLLRHIKL [46L_47H_49P_50I_52G_53F_54C_55C_67L_, Q9UKT9] | 2.7 | 2.71 | 2.46 | 1.82
LICPICGFCCTQKGNLLRHIKL [46L_47I_49P_50I_52G_53F_54C_55C_67L_, Q9UKT9] | 0.314 | 1.98 | 1.85 | 2.51
LWCPICGFCCTQKGNLLRHIKL [46L_47W_49P_50I_52G_53F_54C_55C_67L_, Q9UKT9] | 3.2 | 3.49 | 2.92 | 2.17
LQCPICGFCCTQKGNLLRHIKL [46L_47Q_49P_50I_52G_53F_54C_55C_67L_, Q9UKT9] | 1.14 | 2.25 | 2.13 | 3.61
LMCPICGFCCTQKGNLLRHIKL [46L_47M_49P_50I_52G_53F_54C_55C_67L_, Q9UKT9] | 0.471 | 1.34 | 2.61 | 2.08
FVCNVCGARFTQKGNLLRHIKL [46F_47V_49N_50V_52G_53A_54R_55F_67L_, Q9UKT9] | -0.689 | 0.0526 | -0.518 | 0.565
FDCEICGHAFTQKGNLLRHIKL [46F_47D_49E_50I_52G_53H_54A_55F_67L_, Q9UKT9] | -2.17 | -2.36 | -2.99 | -2.62
FQCEICGHAFTQKGNLLRHIKL [46F_47Q_49E_50I_52G_53H_54A_55F_67L_, Q9UKT9] | -3.35 | -3.01 | -2.87 | -1.5
FGCNQCGRAFTQKGNLLRHIKL [46F_47G_49N_50Q_52G_53R_54A_55F_67L_, Q9UKT9] | -2.18 | -2.21 | -2.02 | -1.91
FSCEICGRSFTQKGNLLRHIKL [46F_47S_49E_50I_52G_53R_54S_55F_67L_, Q9UKT9] | -1.46 | -2.51 | -1.36 | -1.71
FTCPICGHQFTQKGNLLRHIKL [46F_47T_49P_50I_52G_53H_54Q_55F_67L_, Q9UKT9] | 0.276 | 0.993 | 2.35 | 2.28
FLCDQCGASFTQKGNLLRHIKL [46F_47L_49D_50Q_52G_53A_54S_55F_67L_, Q9UKT9] | -2 | -2.92 | -1.43 | -3.07
FMCEICGRCFTQKGNLLRHIKL [46F_47M_49E_50I_52G_53R_54C_55F_67L_, Q9UKT9] | -2.91 | -2.9 | -1.29 | -1.79
FTCDQCGAFFTQKGNLLRHIKL [46F_47T_49D_50Q_52G_53A_54F_55F_67L_, Q9UKT9] | -2.38 | -2.78 | -2.11 | -2.23
FVCPICGAEFTQKGNLLRHIKL [46F_47V_49P_50I_52G_53A_54E_55F_67L_, Q9UKT9] | 0.162 | 2.31 | 1.62 | 2.6
FQCPICGAEFTQKGNLLRHIKL [46F_47Q_49P_50I_52G_53A_54E_55F_67L_, Q9UKT9] | 1.17 | 1.71 | 2.51 | 3.61
FQCNICGAEFTQKGNLLRHIKL [46F_47Q_49N_50I_52G_53A_54E_55F_67L_, Q9UKT9] | -1.13 | 0.376 | 1.25 | 3.24
FNCNICGAEFTQKGNLLRHIKL [46F_47N_49N_50I_52G_53A_54E_55F_67L_, Q9UKT9] | -0.383 | -1.22 | -0.688 | -0.836
FYCNICGAEFTQKGNLLRHIKL [46F_47Y_49N_50I_52G_53A_54E_55F_67L_, Q9UKT9] | 1.9 | 1.64 | 0.908 | -1.03
FSCPICGAEFTQKGNLLRHIKL [46F_47S_49P_50I_52G_53A_54E_55F_67L_, Q9UKT9] | 1.92 | 1.11 | 1.41 | 1.11
